Source: PubChem
Ins promoter up: insulin promoter activators in MIN6 cells, imaging, high-content screening, mouse beta cells. MIN6 insulin promoter-GFP reporter; stronger effect = higher value. z-score at 5 µM. hit rate 0.3% among 190,000;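 active = z-score above 3 at 5 µM with at least 500 cells counted in the well; inconclusive = wells under 500 cells, flagged as cytotoxic or low count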
bCat KO growth: primary screen for growth suppressors in beta-catenin knockout HCT116 cells (colon tumor, human); HCT116 beta-catenin knockout viability, CellTiter-Glo, 60 h; stronger effect = lower value; viability, % at 10 µM; hit rate 1.5% among 140,000; AID 818, 2007;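 active = viability at or under a set limit, the compound median less 4 SD, cut at about 6% in these data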
HCT116 PTEN-null: growth suppression of PTEN-null HCT116, primary screen, cell-based, CellTiter-Glo; AID 827, 2007; hit rate 1.2% among 140,000; HCT116 PTEN-null viability, 60 h; stronger effect = lower value; viability, % at 10 µM;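 active = viability at or below a set limit, 4 SD under the median of all tested compounds, cut at about 3.7% in these data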;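 note: PTEN knockout HCT116 line with beta catenin targeted HCT116 as companion control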
Autophagy mod: autophagy modulators in MEF cells, primary screen, imaging, high-content, MEF GFP-LC3. MEF GFP-LC3 puncta imaging; test concentration mostly 10 µM. calls only at 10 µM (by protocol). hit rate 0.98% among 190,000. AID 463193, 2010;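 active = percentage of spot-positive cells more than 3 SD above its plate mean, without a fluorescence outlier flag or 80% toxicity; inconclusive = no clear call, values can overlap the other calls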
L major viab: Leishmania major promastigote growth inhibition, primary screen; Leishmania major promastigotes, resazurin fluorescence viability; inhibition, % at 10 µM; hit rate 9% among 200,000; in the data active = inhibition above about 50%;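 note: promastigotes grown with compound for 44 hours at 28 °C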
Insulin prom inh: inhibitors of insulin promoter-driven GFP, primary screen, imaging, TRM-6 cells (human fetal islet line), eGFP reporter, cell count; reporter expression induced with tamoxifen; inhibition, % at 2 µM; hit rate 0.9% among 130,000; AID 1273, 2008;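 active = inhibition above the mean plus 3 SD, with well images judged a real hit on visual review, cut at about 60% in these data, passing the limit was not always enough; inconclusive = inhibition over the cutoff but images rejected on review; inactive = inhibition not above the cutoff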
Each line names hits and unclear results; the compound was inactive in the other large screens. Hits are enriched below; roughly 9.6% of the tested compounds scored in any of these assays.

COC(=O)Cc1c(C)nc2nc(NCc3ccccc3OC)[nH]n2c1=O	Ins promoter up 4.3
Cc1cc(C)cc(N=c2c([N+](=O)[O-])nn(-c3ccc4c(c3)OCCO4)n2O)c1	L major viab 85 (no result: Ins promoter up, bCat KO growth, HCT116 PTEN-null)
CCOC(=O)N1CCN(C(=O)Nc2ccc3oc(C)nc3c2)CC1	none
O=C(C1CCCN(Cc2ccncc2)C1)N1CCc2ccccc2C1 (centres undefined)	L major viab 90.5 (no result: Insulin prom inh)
Nc1nnnn1/N=C/c1ccccc1OCc1ccc(Cl)cc1Cl	none
CC(C)CCNC(=O)CN(C(=O)Cn1nnc(-c2ccccc2F)n1)c1cccc2c1CCCC2	none (no result: Ins promoter up)
Cc1cccc(N2CCN(C(=O)c3ccc4ncsc4c3)CC2)c1C	L major viab 60.6 (no result: Ins promoter up)
COCCNC(=O)CSc1nc2nc(C)cc(C)n2n1	none (no result: Insulin prom inh)
CCOC(=O)c1cc2c(ccn2C)n1CC(=O)N(Cc1ccccc1)c1ccccc1	L major viab 97.5
O=S(=O)(c1ccc(Cl)c(NC(=S)N/N=C/c2ccc(O)cc2)c1)N1CCOCC1	L major viab 88.3
COc1ccc(NC(=O)CC2C(=O)NCCN2C(=O)c2ccc(N(C)C)cc2)cc1 (centres undefined)	none (no result: bCat KO growth, HCT116 PTEN-null, Autophagy mod, L major viab, Insulin prom inh)
C#CCN(C)CC/C=C1\c2ccccc2CSc2ccccc21	L major viab 65 (no result: Ins promoter up)
O=C(O)c1ccc(O)c(N2C(=O)Nc3ccccc3N2O)c1	none
O=S(=O)(c1ccc(Cl)cc1)N1CCC(N2CCCCCC2)CC1	L major viab 97 (no result: Ins promoter up, Insulin prom inh)
O=C(c1ccc2ncsc2c1)N1CCN(c2ccccc2Cl)CC1	none (no result: bCat KO growth, HCT116 PTEN-null, Insulin prom inh)
O=C(NCCc1ccccc1)NC1CCCCC1	Insulin prom inh 80.0
COc1ccc(CNCc2cccc(Oc3ccccc3)c2)cc1	L major viab 87.1 (no result: Ins promoter up, bCat KO growth, HCT116 PTEN-null, Insulin prom inh)
Cc1nn2c(nc1=O)SCC(c1ccccc1)=N2	Insulin prom inh 81.6
O=C(CSc1ncccc1-c1nc2ccccc2[nH]1)Nc1ccc2c(c1)OCCO2	L major viab 72.8
COc1ccc(S(=O)(=O)/N=C2/NC(=O)/C(=C/c3ccco3)S2)cc1	none
CCn1ncc([N+](=O)[O-])c1C(=O)NC1CCCCC1	none (no result: bCat KO growth, HCT116 PTEN-null, Insulin prom inh)
Cc1cc(C)c2[nH]c(O)c(N=NC(=S)NCC3CCCO3)c2c1 (centres undefined)	none
COc1ccc(/C=C/C(=O)NC(CCSC)C(=O)O)cc1 (centres undefined)	none (no result: bCat KO growth, HCT116 PTEN-null)
COC(=O)c1ccc(C)c(NS(=O)(=O)c2ccc(OC)cc2)c1	Autophagy mod active, Insulin prom inh 100
CCCCCn1c(=O)[nH]c2cc(C(=O)NCCN3CCOCC3)ccc2c1=O	none (no result: Ins promoter up, bCat KO growth, HCT116 PTEN-null)
O=Cc1cc2ccccc2nc1SCCCF	L major viab 58 (no result: bCat KO growth, HCT116 PTEN-null)
CCS(=O)(=O)c1ccc2c(c1)NC(=O)C(CCCl)O2 (centres undefined)	none (no result: bCat KO growth, HCT116 PTEN-null, Insulin prom inh)
Cc1ccc2oc(=O)c3cnn(CC(=O)N(CCC(C)C)Cc4ccco4)c3c2c1	none (no result: Insulin prom inh)
Cc1ccc(C(=O)NC(=C(Cl)Cl)S(=O)(=O)c2ccc(C)cc2)cc1	L major viab 62 (no result: Ins promoter up)
Cc1ccc(NC(=S)N2CCn3cccc3C2c2cccnc2)cc1 (centres undefined)	L major viab 81 (no result: Insulin prom inh)
COc1ccc(N(CCN2C(=O)c3ccccc3C2=O)C(=O)c2cccc([N+](=O)[O-])c2)cc1	Ins promoter up 3.1 (no result: Insulin prom inh)
c1ccc(CSc2nc3ccccc3[nH]2)cc1	none (no result: bCat KO growth, HCT116 PTEN-null, Autophagy mod, L major viab, Insulin prom inh)
Cc1cccc(-n2nc(C(=O)c3ccco3)cc(-c3nc4ccccc4[nH]3)c2=N)c1	L major viab 100
Cc1[nH]c2ccccc2c1C(c1ccncc1)N1CCN(c2ccc(F)cc2)CC1 (centres undefined)	L major viab 99
CC(C)=C1SC(N2CCN(c3ccc(Cl)cc3)CC2)=NC1=O	Insulin prom inh 71 (no result: bCat KO growth, HCT116 PTEN-null)
CCC1S/C(=N/N=C/c2ccco2)N(Cc2ccc(F)cc2)C1=O (centres undefined)	none (no result: bCat KO growth, HCT116 PTEN-null, Autophagy mod, L major viab, Insulin prom inh)
Cc1ccc(C(=O)NC2CC3CCC(C2)N3Cc2ccco2)cc1 (centres undefined)	L major viab 57 (no result: Ins promoter up)
COC(=O)CCP(=O)(O)Cc1ccccc1CP(=O)(O)CCC(=O)OC	none
CCN1CCc2c(C#N)c(NCc3ccccc3)nc(N(CC)CC)c2C1	L major viab 98 (no result: Insulin prom inh)
Cc1ccc(-n2c(SCc3nc4ccccc4[nH]3)nnc2-c2ccncc2)cc1	none
Cc1ccc(S(=O)(=O)N2CCCCC2)cc1NC(=O)Nc1ccc(Cl)cc1Cl	none (no result: bCat KO growth, HCT116 PTEN-null)
COCc1ccc(CN2CCCC(CO)(Cc3cccc(OC)c3)C2)o1 (centres undefined)	none (no result: bCat KO growth, HCT116 PTEN-null, Autophagy mod, L major viab, Insulin prom inh)
O=C(N/N=C/c1cc([N+](=O)[O-])ccc1O)C12CC3CC(CC(C3)C1)C2	L major viab 97 (no result: bCat KO growth, HCT116 PTEN-null)
